Assay results: PubChem BioAssay AID686978 (National Center for Advancing Translational Sciences (NCATS), 2013)
Hit rate of the full screen: of about 420,000 compounds, about 64,000 (15%) were called active. Not shown: some 27% with an inconclusive outcome. Not all results are given here. A number with no mark means an inactive call. Calls come from the whole dose curve; as a rule, active = well fitted inhibition curve with a large enough effect; inconclusive = small, poorly fitted or top-dose-only effect; inactive = flat fitted curve, though single readings scatter.

Assay: qHTS for Inhibitors of human tyrosyl-DNA phosphodiesterase 1 (TDP1): qHTS in cells in absence of CPT; note: nearly all actives have a fitted effect of over 55% in size
Conditions: DT40 Tdp1-/- hTDP1 cells, no CPT, ATP luminescence, 48 h; activity change, negative = growth inhibition: at 46.2 µM (top of the series)
Summary of the method: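 Stably hTDP1-transfected Tdp1-null chicken DT40 cells were treated with library compounds minus camptothecin and grown for at least 48 hr at 37 °C, after which cellular ATP was quantified by luminescence.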
% is set by controls: 0 for no effect and ±100 for the full control effect; potency is the fitted concentration of half-maximal effect.

SMILES | activity change, negative = growth inhibition | Potency
O=C(C1CC(=O)N(C2CCCC2)C1)N1CCN(c2cccc(C(F)(F)F)c2)CC1 (stereo unspecified) |  | 11.6 µM (active)
Cn1c(=O)n(C)c(=O)n(CC(=O)N2CCCCC2)c1=O | -9.66% | 
COc1ccc(NC(=O)[C@H](NC(=O)[C@@H]2Cc3ccccc3CN2)c2ccccc2)cc1 | 8.27% | 
CC(=O)c1cccc(NC(=O)CSc2nc3c(c(=O)[nH]2)CCC3)c1 | -13.9% | 
CCC1=NN(C(=O)Cc2ccc([N+](=O)[O-])cc2)C(O)(c2ccc(Br)cc2)C1 (stereo unspecified) | -5.88% | 
O=S1(=O)C=C(SCCN2CCCC2)c2ccccc21 | -17.4% | 
CN(C)c1nc(N)nc(CSc2ccccn2)n1 | 0.12% | 
O=C(Cc1ccc(NC(=O)C2CCCN(C(=O)C3CCCCC3)C2)cc1)Nc1cccc(C(=O)N2CCCCC2)c1 (stereo unspecified) | -20.7% | 
Cc1cc(C)c(NC(=O)Cn2c(SCC(=O)NCc3ccccc3)nc3ccccc32)c(C)c1 |  | 18.4 µM (active)
COc1ccc(N(Cc2cc3cc(OC)ccc3[nH]c2=O)S(C)(=O)=O)cc1 | -16.8% | 
CN1CCN(Cc2nc3c(c(=O)n(C)c(=O)n3C)n2Cc2cccc3ccccc23)CC1 | -27.1% | 
O=c1c(-c2ccc(F)c(F)c2)nc2cncnc2n1-c1ccccc1 | -15.4% | 
COC(=O)c1c(NC(=O)COc2ccc(Cl)cc2Cl)sc2c1CC(C)(C)NC2(C)C |  | 8.2 µM (active)
CSc1ccc(Cl)c(C(=O)OCC(=O)N2CCNC2=O)c1 | -20.3% | 
Cc1ccc(-c2cc(-c3coc4ccccc4c3=O)c3c(n2)-c2cc(Cl)ccc2OC3)cc1 | -9.37% | 
Cc1cccc(C)c1NC(=O)CS(=O)CC(=O)N1CCN(c2ccccc2)CC1 (stereo unspecified) | -24.6% | 
O=c1c(F)cn(C2CCCO2)c(=O)n1Cc1ccccc1Cl (stereo unspecified) | 7.15% | 
CC(=O)Nc1ccc(NC(=O)[C@@H](NC(=O)c2cccc(C)c2)C(C)C)cc1 | 6.18% | 
O=[N+]([O-])c1ccc(NCCCO)c(C(F)(F)F)c1 | -14.2% | 
CC(C)Oc1ccc(CCc2n[nH]c(=S)n2Cc2ccccc2)cc1 |  | 20.6 µM (active)
COc1ccc(C(=O)OCC(=O)NCCCc2ccccc2)cc1OC | -25.8% | 
Cc1ccc(NC(=O)CCC(=O)N/N=C/c2ccco2)c(C)c1 | -0.547% | 

SMILES | activity change, negative = growth inhibition | Potency
Cc1cccc(-c2c(NC(=O)c3ccco3)oc3ccc(Cl)cc3c2=O)c1 |  | 25.9 µM (active)
c1ccc(-c2csc(N3CCc4ccccc4C3)n2)cc1 | -1.48% | 
Cc1ccc(-n2ncc3c(=O)[nH]cnc32)c(C)c1 | -1.23% | 
CC1CCCCC1NC(=O)COC(=O)Cc1ccc(Br)cc1 (stereo unspecified) | 2.5% | 
Cc1ccc(Cn2c(=O)n(CCCC(=O)NCc3ccccc3Cl)c(=O)c3ccccc32)cc1 | -2.45% | 
N#CCCC(C#N)(c1cccnc1)N1CCOCC1 (stereo unspecified) | -1.39% | 
CCCc1ccc(C(O)c2ncc(-c3cccc(OC)c3)[nH]2)cc1 (stereo unspecified) |  | 20.6 µM (active)
COc1ccc(C(=O)NC(C)c2nccs2)cc1OC1CCN(C(C)C)CC1 (stereo unspecified) | 13.2% | 
FC(F)(F)c1nnc2c3ccccc3c(Cl)nn12 |  | 6.51 µM (active)
CC(C)N(Cc1nc(-c2ccc3c(c2)OCO3)no1)CC1CCC(=O)N1 (stereo unspecified) | 8.55% | 
O=c1oc2ccccc2c(CNc2ccccc2)c1[N+](=O)[O-] | 4.23% | 
COc1cc(C2C(C(=O)c3cccs3)=C(O)C(=O)N2CCN2CCOCC2)ccc1OCCC(C)C (stereo unspecified) | -0.632% | 
COc1ccc(C/C(C)=N/NC(=O)c2ccncc2)cc1 | 10.6% | 
CC(N)(C(=O)O)c1ccc(-c2nn[nH]n2)cc1 (stereo unspecified) | -9.19% | 
Cc1[nH]c2ccccc2c1/C=N/NC(=O)CNC(=O)c1ccc2c(c1)OCO2 | -24.4% | 
Cc1noc(C)c1S(=O)(=O)Nc1ccc(C(=O)N2CCN(c3ccc(F)cc3)CC2)cc1 | -25.6% | 
Nc1nc(/C(=C/CC(=O)O)C(=O)N[C@@H]2C(=O)N3C(C(=O)O)=CCS[C@H]23)cs1 | 2.06% | 
N#Cc1ccc(S(=O)(=O)NCC(=O)OCC(=O)NCCc2ccccc2)cc1 | 19.7% | 
O=C(C1CCCN(S(=O)(=O)c2cccc3nonc23)C1)N1CCN(c2ccccc2F)CC1 (stereo unspecified) |  | 18.4 µM (active)
CCOc1c(CNCc2ccc(C(=O)O)cc2)cccc1OC | -12.9% | 
Cc1cc(Br)ccc1SCC(=O)OCC(=O)NCc1ccc2c(c1)OCO2 | 6.68% | 
Cc1nc2cc(NC(=O)NC3CC3)ccc2n1C | 3.34% | 

SMILES | activity change, negative = growth inhibition | Potency
Cc1cc(S(=O)(=O)NCc2ccccn2)c(Cl)cc1Cl | -22.2% | 
O=C(CNC(=O)N1CC(=O)Nc2ccccc21)Nc1ccc(Br)cc1F | -0.716% | 
COc1ccc(NC(=O)CSc2nnc(-c3nnn(-c4ccc(F)cc4)c3C)o2)cc1 | -26.3% | 
CC1(OC(=O)CCc2ccccc2)C(=O)C=C2C=C(c3ccc(C#N)cc3)N(CCc3ccccn3)C=C2C1=O (stereo unspecified) | -15.3% | 
O=C(Nn1cc(C(=O)N2CCN(c3ccccc3F)CC2)c2ccccc2c1=O)c1cnccn1 |  | 13 µM (active)
Cc1cc2c(C)nc(N/N=C/c3ccccc3)nc2o1 | -27.5% | 
CN(Cc1cc2cc(F)ccc2[nH]1)Cc1nc(-c2cnccn2)no1 | -4.72% | 
CN(C)c1ccc(CNC(=O)CN2C(=O)COc3ccc(S(=O)(=O)N4CCCC4)cc32)cc1 | 7.19% | 
CC(C)CC1C(=O)N(Cc2cn(Cc3ccco3)nn2)CCS(=O)(=O)N1Cc1ccc(-c2ccc(Cl)c(Cl)c2)cc1 (stereo unspecified) |  | 20.6 µM (active)
CCOC(=O)NC(=O)C(=CNc1cccc(OC)c1)C(=O)NC(=O)OCC | -8.39% | 
CCn1c(COc2ccccc2)nnc1SCC(=O)NCc1ccco1 | -37.1% | 
CC(C)(C)C(=O)Cn1c(NCCO)nc2ccccc21 | -3.49% | 
CC(=O)c1ccc(OC(=O)N2CCOCC2)cc1 | -11.9% | 
CCC(=O)Nc1nc2ccccc2n1Cc1ccccc1C |  | 14.6 µM (active)
COc1ccc(OC)c(NC(=O)c2cc(-c3cc(F)ccc3OCC3CCCO3)n[nH]2)c1 (stereo unspecified) |  | 9.2 µM (active)
COc1ccc(CCNC(=O)NS(=O)(=O)c2ccc(C)cc2)cc1OC | -5.03% | 
Cc1c(NC(=O)Nc2ccccc2Cl)sc(=S)n1C | 9.06% | 
COc1ccc(N2CCN(C(=O)CNC(=O)c3ccc(Br)o3)CC2)cc1 | 0.433% | 
Cc1cccc(-n2ncc(Cl)c(Cl)c2=O)c1 |  | 4.11 µM (active)
Nc1cc(N2CCCCCC2)c2nonc2c1[N+](=O)[O-] | -25.5% | 
COc1ccc(S(=O)(=O)n2cnc3ccccc32)c(C)c1 |  | 10.3 µM (active)
COc1cc(OC)cc(C(=O)NC(=S)N2CCN(c3ccc(C(F)(F)F)cc3[N+](=O)[O-])CC2)c1 |  | 16.4 µM (active)

SMILES | activity change, negative = growth inhibition | Potency
CCCCc1nc2c(=O)[nH]c3ccccc3c2o1 | -13.7% | 
Cc1ccnc(NC(=O)C2CCN(S(=O)(=O)c3c(C)c(C)cc(C)c3C)CC2)c1 | -18.4% | 
CC1(C(=O)O)CCCN(C(=O)/C=C/c2ccccc2)C1 (stereo unspecified) | 4.02% | 
O=C(NCc1ccc2c(c1)OCO2)C12CC3CC(CC(C3)C1)C2 | -22.8% | 
C=C1C2C[C@H](O)C(C)(C)[C@@]2(O)[C@H](O)C[C@]23C[C@@](C)(O)[C@H](CC[C@H]12)[C@H]3O (stereo partly specified) | 12.3% | 
Cc1ccc(/C=N/NC(=O)CN2CCN(Cc3ccccc3)CC2)s1 | -20.3% | 
CCCN1C(=O)C(NS(=O)(=O)c2ccc(N)cc2)(C(F)(F)F)C(C(=O)OC)=C1C (stereo unspecified) | 0.164% | 
COc1ccc(S(=O)(=O)NC(=O)C2(C)CCN2C(=O)COc2ccc(Cl)cc2)cc1 (stereo unspecified) | -15.8% | 
CCCCOc1ccc(C(C)(O)CCN2CCOCC2)cc1 (stereo unspecified) | -21.9% | 
COC(=O)CN1C(=O)[C@H]2[C@@H](/C=C/c3ccccc3)N3C(=O)CN(CC4CC4)C(=O)[C@@]3(Cc3ccccc3)[C@H]2C1=O | -1.54% | 
Cc1c(NC(=O)COC(=O)/C=C/c2cccc(F)c2)c(=O)n(-c2ccccc2)n1C | -19.5% | 
COCCNC(=O)c1ccc(S(=O)(=O)c2ccc(Cl)cc2)c(NC(C)=O)c1 | 15.9% | 
COCC(C)n1c(C)cc(C(=O)CSc2cc(C)c3ccccc3n2)c1C (stereo unspecified) |  | 16.4 µM (active)
Cn1c(SCC(=O)Nc2nccs2)nnc1-c1cccnc1 | 8.51% | 
Cc1cc(C)c(C)c(S(=O)(=O)Nc2ccc(O)cc2)c1C |  | 11.6 µM (active)
COc1ccc(-c2csc(NC(=O)c3ccc(N4C(=O)CCC4=O)cc3)n2)cc1OC | -23% | 
CC(C)c1nc(SCC(=O)NC(=O)NC(C)(C)C)n[nH]1 | -6.01% | 
COc1ccc(-n2c(C)nc3c(cnn3-c3ccccc3)c2=O)cc1 |  | 16.4 µM (active)
CC(Oc1ccccc1)C(=O)NN1Cc2ccccc2C1=N (stereo unspecified) | 4.93% | 
COC(=O)C1=C(C(=O)OC)C(c2cc([N+](=O)[O-])ccc2O)c2sc(=O)[nH]c2S1 (stereo unspecified) | 3.48% | 
CCOC(=O)c1c(C)[nH]c(C(=O)OCC(=O)N2CCCC2=O)c1C | -12.8% | 
COCCN1Cc2cccc(C(=O)Nc3ccccc3OC)c2C1=O | -19.1% | 

SMILES | activity change, negative = growth inhibition | Potency
COc1ccc(NC(=O)C2=C(C)NC(=O)NC2c2ccccc2[N+](=O)[O-])cc1 (stereo unspecified) | -13.5% | 
COCC(C)NCc1cc(Br)ccc1OC (stereo unspecified) | -10.7% | 
CS(=O)(=O)c1ccc(Cl)c(NC(=O)COC(=O)c2ncc(Cl)c(Cl)c2Cl)c1 | -3.02% | 
N/C(=N\OC(=O)Nc1ccccc1)c1ccno1 | -3.56% | 
CN(Cc1ccco1)S(=O)(=O)c1nnc(NC(=O)c2ccccc2)s1 | 15.1% | 
Nc1cc(C(F)(F)F)ccc1N1CCOCC1 | -12.3% | 
CC(CCc1ccc(O)cc1)NCc1ccc(Cl)cc1Cl (stereo unspecified) |  | 18.4 µM (active)
CCn1nccc1C(=O)Nc1ccc(Cl)c(Cl)c1 | -15.9% | 
CCC(=O)Nc1ccc2c(c1)nc(CCN1CCN(c3ccccn3)CC1)n2C | -5.94% | 
S=C(NCc1ccc2c(c1)OCO2)NCc1ccco1 | -18.3% | 
Cc1ccc(-c2cn3c(n2)sc2cc(C(=O)NCCCc4ccccc4)ccc23)cc1 |  | 8.2 µM (active)
O=C(N/N=C/c1ccco1)c1csc2c1CCCC2 |  | 5.8 µM (active)
Cc1csc(CN(C)C(=O)CC2C(=O)NCCN2CC(C)(C)C)n1 (stereo unspecified) | 10.7% | 
CCN1C(=O)[C@H]2[C@@H](c3ccc(C(F)(F)F)cc3)N[C@]3(CCCN(Cc4ccc(Br)cc4)C3=O)[C@H]2C1=O |  | 9.2 µM (active)
CC(=O)c1cccc(NC(=O)COc2ccc(S(=O)(=O)N3CCOCC3)cc2)c1 | -7.65% | 
O=C(C1CC(=O)N(c2ccc(Br)cc2)C1)N1CCCC1 (stereo unspecified) | -3.38% | 
CCOc1ccc(Br)cc1S(=O)(=O)Nc1cccc(S(=O)(=O)N(CC)CC)c1 | 2.37% | 
CCC(C)NC(=O)CN(C1CCCCC1)S(C)(=O)=O (stereo unspecified) | -11.3% | 
